Whole data set: some 24,000 sequences, median “enrichment r” near 0.99, cut for the highest 2% near 3.7. This excerpt belongs to a sample that is enriched for the highest values.
T1: UNK ZnF1-3 (human, UniProt Q9C0B0 31-174)
T1 sequence: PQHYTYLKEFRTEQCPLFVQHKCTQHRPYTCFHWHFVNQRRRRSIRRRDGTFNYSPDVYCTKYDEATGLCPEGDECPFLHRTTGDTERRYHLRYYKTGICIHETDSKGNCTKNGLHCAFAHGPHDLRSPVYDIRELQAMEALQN

B1: chr1:59925254:59925255:+_ENSMUSG00000067336_ENSMUST00000087435|mus_hu|FALSE|FALSE (ssRNA)
RNA: GGGAGUUCUACAGUCCGACGAUCAUCUUGUUCUGAACAUGGAUUGCUGUUGUUGUUAUUGGAAUUAGUUCGGCCACCUUCUAGUGGCCGUUCCCUCCUGUCCACAAGACGAUCCAGAACACCUUCAUCAUGGCCAGCUUGUUGCAACAGAGGAUUGAGCAUCA
B2: chr4:101271765:101271766:+_ENSMUSG00000028528_ENSMUST00000094953|mus_mus|motif|central (ssRNA)
RNA: GGGAGUUCUACAGUCCGACGAUCAGACUUGGGUGACAAGUUGUAUACUGUGUAGUGGUCAAGAUGUCUGGAAUCCAAAAAGCGGCGGAUGUCAUCAACCUGAUUCCUGAAUCCUAUGUCAACACUAUCCACAGGAAAGGACAUCAACAGAGGAUUGAGCAUCA
B3: 5953805_5956048_782_CDS_ENSMUSG00000024833_ENSMUST00000025752|mouse|control|control (ssRNA)
RNA: GGGAGUUCUACAGUCCGACGAUCCAAGCCCUGUGCGGAGCCAAAGGUGGUCACCACUUCUCCCCGGUUGGUUCUGGAGGUGUAUUUCUGGGAGGGGGUAGCACUCGGGGAGAAACUUGACGGUGAGAGAAGCUGACGUGGGCUCAACAGAGGAUUGAGCAUCA
B4: chr2:39278355:39278356:-_ENSG00000115904_ENST00000402219|hu_mus|motif|central (ssRNA)
RNA: GGGAGUUCUACAGUCCGACGAUCACAGCUUCCUACUAAUGGGUGGGGACUGCCUUCAUCUGUCAUUUCUACAGUAUCUUCGGUAUGGCCCAGUAACUUUACACUAAGUUCAUGUAUAUCUACUAUACGACUGAAUAUGUUUUCCAACAGAGGAUUGAGCAUCA
B5: chr1:40083102:40083103:+_ENSMUSG00000026074_ENSMUST00000163854|mus_hu|FALSE|FALSE (ssRNA)
RNA: GGGAGUUCUACAGUCCGACGAUCCAUGAAACAAAUUCUUUCUCAAGACAUUUAUUACAAAUGUCAUGAAUAUAUUCAUAAAGUAAAAUUGGUUUAAAAAAACAGAGAACAAGAGAGCAAGUGAGAAAACGAGAAAAGCCAGGACAACAGAGGAUUGAGCAUCA
B6: chrX:45232703:45232704:-_ENSMUSG00000031099_ENSMUST00000088973|mus_hu|FALSE|FALSE (ssRNA)
RNA: GGGAGUUCUACAGUCCGACGAUCAGAUGGGACCCAUCGUUUAAAUUCAUUCAUCCAGUUGUGUAAAGUAGACUUUGGAACUAAAACCAUGUGAGGUCCAGGAAUAUUUCGGUAGUGUUUCAGGUAACCAAGCAAAGCAAUUGUCAACAGAGGAUUGAGCAUCA
B7: chr4:62795864:62795865:+_ENSMUSG00000028358_ENSMUST00000107415|mus_mus|FALSE|FALSE (ssRNA)
RNA: GGGAGUUCUACAGUCCGACGAUCGCCUCCCAGAAAUCACAUGUGAAAAGAAACCGAGUCCCCCAUAAGAUAAAAAAUUUGCUAAAGUAUUGUGAAAAAUGACGACAACAACAACAACAAAAUUGAGUGGAGAGUCAGCUAUGUCAACAGAGGAUUGAGCAUCA
B8: chr2:192256868:192256869:+_ENSG00000128641_ENST00000304164|hu_hu|FALSE|FALSE (ssRNA)
RNA: GGGAGUUCUACAGUCCGACGAUCUGGGUUUCGGAUGAAUAUCUUUGAUCUACCAAAGGAGUAUUCUUCCACGGGAAUUUCUAAUUCAUUAAAUAGGACCUCCACACCAGACCUGGCUGGUCCUUUCCAAUGAGGCCAUGUUUGCAACAGAGGAUUGAGCAUCA
B9: chr16:28827448:28827449:-_ENSMUSG00000051065_ENSMUST00000100023|mus_hu|FALSE|FALSE (ssRNA)
RNA: GGGAGUUCUACAGUCCGACGAUCAAAUAUCAGUAGUGGUGAAAGCUCAUAAGAAAAAAGACAAAAACAAAAUAAUAAAAAUAAUAGGAUAGAAUCGUUAAGCAUCAGAAAGAGAUUUGUUUCCCCAUACCCAUGAACAAAUUUCAACAGAGGAUUGAGCAUCA
B10: chr19:15271055:15271056:-_ENSG00000074181_ENST00000263388|hu_hu|motif|central (ssRNA)
RNA: GGGAGUUCUACAGUCCGACGAUCCAUAUAUAUAUUUUGUAAAAAAUAAUAAUAAUAAGUUUGUUUAAAUGAAUUUGUUUCGGUACAAAAUGUAAAAAAAAAAAGAAAAAUAAAAAUAAUAAUAAUUCAUUCAUGUCAGAGUGUCAACAGAGGAUUGAGCAUCA
B11: chr17:27717376:27717377:-_ENSMUSG00000024213_ENSMUST00000025050|mus_mus|FALSE|FALSE (ssRNA)
RNA: GGGAGUUCUACAGUCCGACGAUCCACAGGACAGAUUUUUAGAAAGUUUCAUCGCACAUGGGUGUCUUUUAAUGAAAAAAAAAAAAAAAAUUCAGAGGAAAUAUCUGGCCAGGCCGGGACGAGACAAAUGGGAGUGCUUCGGAACAACAGAGGAUUGAGCAUCA
B12: chr14:49642940:49642941:-_ENSMUSG00000061244_ENSMUST00000162175|mus_mus|FALSE|FALSE (ssRNA)
RNA: GGGAGUUCUACAGUCCGACGAUCUAAAGCAUAAUCAAUAUGCUCAAUACAUAAAAAUUCCACAAGAAUGGUAAAAAUUCUAAAGGCAUUCCUUGGUAAAUCAGAAGGAUCAGAAAGCCUAUGACAUCUUUCAAAGGCUUGUUUCAACAGAGGAUUGAGCAUCA

Target: T1, UNK ZnF1-3
Test: nsRBNS (natural sequence RNA bind-n-seq); RBNS binding buffer (assumed for nsRBNS): 25 mM Tris pH 7.5, 150 mM KCl, 3 mM MgCl2, 0.01% Triton X-100, 500 ug/ml BSA, 20 U/ml SUPERase-In, 4 C; UNK is unkempt and MSI1 is Musashi-1; names of the RNAs are library labels; protein concentration not given here; high values mean tight binding

How did the binding signal turn out when B1 was run?
Its binding signal is 0.391 enrichment R.

Which binding signal does the source give for B2 here?
Its binding signal is 0.93 enrichment R.

For B3, which binding signal is on record?
Its binding signal is 1.38 enrichment R.

With B4 as the binder, how does the binding signal read?
Its binding signal is 0.721 enrichment R.

B5 was tested. Which binding signal did it give?
The binding signal was 2.12 enrichment R.

For B6, which binding signal is on record?
Its binding signal is 1.15 enrichment R.

B7 was tested. Which binding signal did it give?
Its binding signal is 3.53 enrichment R.

With B8 as the binder, how does the binding signal read?
The binding signal was 0.529 enrichment R.

Which binding signal does the source give for B9 here?
The binding signal was 8.38 enrichment R.

B10 was tested. Which binding signal did it give?
Its binding signal is 11.2 enrichment R.

For B11, which binding signal is on record?
Its binding signal is 4.44 enrichment R.

Which binding signal does the source give for B12 here?
Its binding signal is 0.307 enrichment R.
